The results in this text go back to PubChem BioAssay AID686978 (National Center for Advancing Translational Sciences (NCATS), 2013).

Hit rate of the full screen: of about 420,000 compounds, about 64,000 (15%) were called active. Another 27% or so got no clear call; they are omitted. The list is a sample of the results. Unmarked numbers belong to inactive results. Calls follow the shape of the dose curve; as a rule, active = well fitted inhibition curve with a large enough effect; inconclusive = small, poorly fitted or top-dose-only effect; inactive = flat fitted curve, though single readings scatter.
% is scaled to controls: 0 for no effect and ±100 for the full control effect; potency is read from the fitted curve at half-maximal effect.

The nature of the test: qHTS for Inhibitors of human tyrosyl-DNA phosphodiesterase 1 (TDP1): qHTS in cells in absence of CPT. Also: nearly all actives have a fitted effect of over 55% in size. Conditions: DT40 Tdp1-/- hTDP1 cells, no CPT, ATP luminescence, 48 h; activity change, negative = growth inhibition: at 46.2 µM (top of the series). The procedure, abridged:
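Readout: luminescence from CellTiter-Glo after 30 min in the dark at RT. Cells: DT40 Tdp1-/- with stable hTDP1, 400/well. Exposure: compounds alone, ≥48 hr, 37 °C.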
Regarding `CCN(CC)c1ccc([N+](=O)[O-])cc1C(=O)O`, the “activity change, negative = growth inhibition” value was -14.5%. Consider `O=C(CC1CCCCC1)NCc1ccccc1`, for which the “activity change, negative = growth inhibition” value was -9.17%. Regarding `Cc1nc(N)nc(Cl)c1CCC1OCCO1`, the “activity change, negative = growth inhibition” value is -6.83%. On the same count and under the same terms, the figure for `CSc1nnc(CNC(=O)c2ccccc2)n1-c1ccc(F)cc1` is 0.927%. Turning to `Cc1ccc(OCC(=O)NCCCNC(=O)c2ccco2)cc1C`, the “activity change, negative = growth inhibition” value is -5.67%. Consider `Cc1ccc(C)c(NC(=O)CCC(=O)NNC(=O)c2cccs2)c1`, for which the “activity change, negative = growth inhibition” value is -1.86%. On the same count and under the same terms, the figure for `CN(c1ccccc1)S(=O)(=O)c1ccc(Cl)c(C(=O)OCC(N)=O)c1` is -29.5%; for `COc1cc(C)c(S(=O)(=O)N2CCOCC2)c(C)c1C` it is -15.2%; for `C=CCc1cccc2cc(C(=O)N3CCN(C(=O)OCC)CC3)c(=O)oc12` it is -27.4%. Still for that read-out and setting: in the case of `NC(=O)COc1ccc(/C=N/NC(=O)C2CCCN2S(=O)(=O)c2ccc(Cl)cc2)cc1` (stereo unspecified) it was -4.64%. Turning to `FC(F)(F)c1ccc(-c2cccc3c2C2CC3CCN2Cc2ccccc2)cc1` (stereo unspecified), the Potency is 13 µM (active). On to `CC(=O)C[C@@H]1OC[C@H](CO)N1S(=O)(=O)c1ccc(C)cc1`, for which the “activity change, negative = growth inhibition” value was 11%.

`OCCNc1nc2ccccc2n1-c1ncnc2sc3c(c12)CCC3`: the Potency was 20.6 µM (active). On to `O=C(Cn1cnc2ccccc21)Nc1ccccc1-c1ccccc1`, for which the Potency was 2.31 µM (active).

Consider `CN1C(C)(C)CC(NC(=O)CCC(=O)NC2CC(C)(C)N(C)C(C)(C)C2)CC1(C)C`, for which the “activity change, negative = growth inhibition” value is -1.8%. As to `COc1cccc(NC(=O)CN(C)CC(=O)Nc2ccc3c(c2)CCC3)c1`, the “activity change, negative = growth inhibition” value is -4%. `NC(=O)C1=C[C@H](c2csc3ccccc23)C[C@H](OCc2ccc(CO)cc2)O1`: the Potency is 20.6 µM (active). Turning to `CC(C)OCCCNC(=S)N1CCC(C(=O)c2ccc3c(c2)OCCO3)CC1`, the Potency was 14.6 µM (active). On to `CCCCCCCCCCOC(=O)Cn1c(COc2cccc(OC)c2)[n+](C)c2ccccc21`, for which the Potency is 2.31 µM (active). As to `Cc1ccc(C)c(C(C)NC(=O)C2CCCO2)c1` (stereo unspecified), the “activity change, negative = growth inhibition” value is -28.7%. Consider `O=C1c2ccccc2-c2ncnc3c(N4CCOCC4)cc(N4CCOCC4)c1c23`, for which the Potency was 10.3 µM (active). As for `CCOC(=O)CSc1nnc(NC(=O)c2cccc(S(=O)(=O)N3CCCC3)c2)s1`, the “activity change, negative = growth inhibition” value was 13.6%.

For `O=C(Nc1ccc(N2CCOCC2)cc1)c1ccc2c(c1)OCO2`, the “activity change, negative = growth inhibition” value is -28.4%. In the case of `COc1ccc(/C=C(\C#N)c2c[nH]c3ccccc23)cc1`, the Potency was 0.651 µM (active). Regarding `CCOC(=O)c1ccccc1NC(=O)c1sc2nc(-c3ccc(F)cc3)cn2c1C`, the “activity change, negative = growth inhibition” value was -0.672%. For the compound `CCOC(=O)c1cc(-c2ccccc2)n(-c2cccc(C(=O)Nc3cc(OC)cc(OC)c3)c2)c1C`, the “activity change, negative = growth inhibition” value was -16.9%.

With `O=S(=O)(c1ccc(F)cc1)N1CCN(C(=S)NCc2ccco2)CC1`, the “activity change, negative = growth inhibition” value is -26.6%. Still for that read-out and setting: in the case of `Cn1c(Nc2ccccc2)cc(=O)n(C)c1=O` it was 1.8%; in that of `CCc1nc2onc(C)c2c(=O)n1CC(=O)O`, -5.32%. Still for that read-out and setting: the figure for `Cn1c(SCC(=O)c2cccs2)nnc1-c1ccco1` is 0.382%; for `Cc1occc(=O)c1OCc1ccc(F)cc1` it is 5.6%. Turning to `O=C(Cc1cccs1)Nc1nnc(SCc2ccc(F)cc2)s1`, the “activity change, negative = growth inhibition” value is -8.66%.

With `COCCNc1ccnc(-c2cccc(NS(C)(=O)=O)c2)n1`, the “activity change, negative = growth inhibition” value was -7.98%.

On to `Cc1ccc(C)c(Cn2c(=O)n(CCC(=O)NCc3ccc4c(c3)OCO4)c(=O)c3sccc32)c1`, for which the “activity change, negative = growth inhibition” value was -26%.

Take `COc1ccc(CCNCc2c(C(=O)O)c(C)n(Cc3cccc(C)c3)c2C)cc1OC`: the “activity change, negative = growth inhibition” value is -25.8%. Regarding `COC(=O)/C=C\C(=O)Nc1cccc([N+](=O)[O-])c1`, the Potency is 2.06 µM (active). On the same count and under the same terms, the figure for `CCN1/C(=C/C(=S)Nc2ccccc2)Sc2ccccc21` is 4.11 µM (active).

Regarding `CC(=O)Nc1ccc(S(=O)(=O)N(C)c2nc3ccccc3nc2Cl)cc1`, the Potency is 23.1 µM (active). Consider `Cc1noc(C)c1C(=O)N1CCOCC1`, for which the “activity change, negative = growth inhibition” value was -9.18%.

Consider `CN1C(=O)/C(=C\c2ccc(-c3ccccc3)o2)SC1=S`, for which the “activity change, negative = growth inhibition” value was -28.6%. The same measure, in the same setting: the figure for `Cc1csc(=Nc2ccccc2)n1CCO` is 7.06%. On to `CCCc1c(C(=O)N/N=C(\C)CCc2ccc(OC)cc2)nnn1-c1nonc1N`, for which the “activity change, negative = growth inhibition” value is 15.5%. Same read-out and setting: the figure for `CC(C)CNC(=O)COC(=O)/C=C/c1ccccc1[N+](=O)[O-]` is -0.949%; for `COc1ccc(OC)c(NC(=O)c2ccc3c(c2)CCN3S(C)(=O)=O)c1` it is -24.1%. Turning to `Cn1nccc1CNC(=O)c1ccnn1C`, the “activity change, negative = growth inhibition” value is 8.62%. Same read-out and setting: in the case of `Nc1nc(CSc2nnnn2-c2ccccc2)nc(Nc2ccccc2)n1` it was -11.6%; in that of `COCC(C)NC(=O)c1ccc(Cl)c(Cl)c1` (stereo unspecified), -15.4%.

As for `COc1cc2c(cc1OC)C(C(=O)Nc1cc(C)c(OC)c(C)c1)CC(=O)N2` (stereo unspecified), the “activity change, negative = growth inhibition” value is -8.04%. On the same count and under the same terms, the figure for `O=C(c1cc(-c2ccc(F)cc2)on1)N1CCN(c2ccc(F)cc2)CC1` is 1.37%; for `CCOC(=O)N/N=C1\CC(C)S(=O)(=O)c2ccc(Cl)cc21` (stereo unspecified) it is -29.5%. Same read-out and setting: the figure for `Cc1ccc(NS(=O)(=O)c2ccc(N/N=C/c3ccccc3OCC(=O)O)c([N+](=O)[O-])c2)c(C)c1` is -4.92%.
